TRAIL sens C8: caspase-8 TRAIL sensitization. hit rate 1% among 360,000. NB7+C8 cells + TRAIL, ATPlite viability luminescence. inhibition (viability loss, TRAIL sensitization), % at 10 µM;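 active means compounds causing at least 50% loss of cell viability in the single-dose screen, relative to plate controls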
SENP8 block-1: inhibitors of human SENP8 protease. AID 602440. Q96LD8. hit rate 0.64% among 360,000. recombinant SENP8, Nedd8 substrate fluorescence. inhibition, % at 20 µM; in the data active means inhibition mostly above about 40%, no sharp cut-off; inactive means mostly below about 27%
SENP7 inh: blocks the human protease SENP7 | hit rate 1.5% among 330,000 | Q9BQF6 | recombinant SENP7, Z-RLRGG-aminoluciferin luminescence, 40 min | inhibition, % at 5 µM;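 active means inhibition above about 50% at the single test dose, limit read from the data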;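 further: plate controls were DMSO with enzyme for no effect and no enzyme buffer wells for full effect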
Target sequence (Q9BQF6 706-1050 limits assumed): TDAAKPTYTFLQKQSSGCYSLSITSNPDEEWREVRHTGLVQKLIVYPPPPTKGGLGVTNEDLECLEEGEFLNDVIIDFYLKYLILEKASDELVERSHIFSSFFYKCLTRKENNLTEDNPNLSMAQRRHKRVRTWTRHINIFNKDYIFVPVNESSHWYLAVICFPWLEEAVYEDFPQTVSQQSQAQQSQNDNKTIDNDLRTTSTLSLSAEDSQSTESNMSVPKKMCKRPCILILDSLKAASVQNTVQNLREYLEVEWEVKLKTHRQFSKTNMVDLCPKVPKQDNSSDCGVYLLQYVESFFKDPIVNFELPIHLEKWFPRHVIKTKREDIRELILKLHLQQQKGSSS
PPC-1+TRAIL kill: kills PPC-1 cancer cells in the presence of TRAIL; PPC-1 cells + TRAIL, ATPLite viability luminescence; cell killing (% activity), % at 4 µM or 5 µM; hit rate 0.41% among 220,000; AID 1443;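 active means cell killing above 50% in the first pass at 4 µM, then a duplicate retest at 5 µM averaging 50% or more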;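 further: plate controls were cells with TRAIL plus DMSO for no effect and medium-only wells lacking cells for full effect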
SENP6 block: blocks the human protease SENP6 | Q9GZR1 | Recombinant SENP6 catalytic domain, aminoluciferin luminescence | inhibition, % at 10 µM | hit rate 1.8% among 330,000;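 active means inhibition above about 50% at the single tested dose, limit read from the data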;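 further: plate controls were DMSO wells with enzyme for no effect and DMSO wells lacking enzyme for full effect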
SENP8 block-2: SENP8 protease inhibition | Q96LD8 | purified SENP8, Z-RLRGG-aminoluciferin cleavage, luminescence | inhibition, % at 10 µM | hit rate 1.2% among 330,000 | AID 2540; in the data active means inhibition above about 50%
SENP8 confirm: human SENP8 inhibition, confirmed; inhibition, % at 12.5 µM; shares compounds with SENP7 inh; hit rate 40% among 6,200; Recombinant SENP8, Z-RLRGG-aminoluciferin luminescence, 60 min;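 active means mean inhibition across replicates above about 50%, limit read from the data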
SENP6 confirm: confirmation of human SENP6 protease inhibitors; inhibition, % at 12.5 µM; shares compounds with SENP7 inh; recombinant SENP6, Z-RLRGG-aminoluciferin luminescence; hit rate 58% among 6,200
SENP7 conf: human SENP7 inhibition, confirmed | hit rate 69% among 6,200 | shares compounds with SENP7 inh | recombinant SENP7, Z-RLRGG-aminoluciferin luminescence, 40 min | AID 488917 | inhibition, % at 12.5 µM
Casp3 select: inhibits human caspase-3 in SENP selectivity test; shares compounds with SENP7 inh; AID 488918; hit rate 60% among 6,200; purified caspase-3, Z-DEVD-aminoluciferin luminescence, 60 min; inhibition, % at 12.5 µM;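 active means mean inhibition above about 50%, limit read from the data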;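 further: plate controls were enzyme with DMSO for no effect and wells without caspase-3 for full effect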
Target sequence (P42574 28-227 limits assumed): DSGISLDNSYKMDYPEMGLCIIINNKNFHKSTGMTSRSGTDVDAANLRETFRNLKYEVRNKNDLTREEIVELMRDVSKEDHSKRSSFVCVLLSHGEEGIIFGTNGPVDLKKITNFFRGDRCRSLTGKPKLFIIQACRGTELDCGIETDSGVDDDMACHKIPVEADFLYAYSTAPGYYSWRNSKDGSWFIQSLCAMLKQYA
Luc interf: interferes with luciferase luminescence in SENP counter-screen; shares compounds with SENP7 inh; Pre-incubated SENP8/Z-RLRGG-aminoluciferin, luciferase luminescence interference; inhibition, % at 12.5 µM; hit rate 39% among 6,200;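 active means mean inhibition above about 50% when retested at one dose, limit read from the data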;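 further: plate controls were DMSO wells with completed reaction for no effect and substrate without enzyme for full effect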
* hit, by the source's call; / = no result given. In the library only some 3% were active in any assay of this set; here they are far more common.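 How the source made its calls, unless noted: active means mean inhibition above about 50% in the one-dose retest (limit read from the data); inactive means the rest.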

SMILES	TRAIL sens C8	SENP8 block-1	SENP7 inh	PPC-1+TRAIL kill	SENP6 block	SENP8 block-2	SENP8 confirm	SENP6 confirm	SENP7 conf	Casp3 select	Luc interf
O=C(NC1C2CC3CC(C2)CC1C3)c1ccc(Br)o1 (stereo not given)	9	4	8	/	8	6	/	/	/	/	/
Cc1ccc(Cl)cc1Nc1nc(-c2sc(NC(=O)c3ccco3)nc2C)cs1	30	-136	3	8	-4	-4	/	/	/	/	/
Nc1c2c(nc3ccccc13)CCCC2	-4	-4	6	3	-2	2	/	/	/	/	/
Clc1ccccc1Nc1nnc(-c2ccncc2)s1	60*	-399	100*	64*	98*	96*	98*	99*	102*	97*	34
CCOc1ccc(/C=C2\CCc3ccccc3C2=O)cc1	77*	-3	99*	35	97*	95*	-3	88*	14	34	12
O=C(CSc1nnc(NC(=O)c2cccc(F)c2)s1)NCC1CCCO1 (stereo not given)	36	-21	2	/	0	0	/	/	/	/	/
O=C(O)c1cc2nc3c(c(C(F)(F)F)n2n1)CCc1ccccc1-3	-9	-50	6	15	72*	3	-21	-14	-8	-7	-5
COc1cccc(C(=O)NCCS(=O)(=O)N2CCN(c3ccccc3)CC2)c1OC	-2	10	/	/	/	/	/	/	/	/	/
Cc1ccc(-n2nc3c(c2NC(=O)CC(C)C)CS(=O)(=O)C3)c(C)c1	-7	1	2	/	5	3	/	/	/	/	/
O=c1cc(-c2ccccc2)oc2ccc(Br)cc12	37	15	73*	/	42	45	8	9	14	22	6
CC(C)Oc1ccc2c(=O)c(-c3ccccc3)coc2c1	21	1	71*	37	68*	61*	7	25	52*	36	13
Cc1csc(NC(=O)c2ccc(COc3ccccc3)o2)n1	31	-19	8	/	21	4	/	/	/	/	/
O=C(NCCN1CCOCC1)c1cc([N+](=O)[O-])ccc1Cl	-17	16	0	/	-8	-11	/	/	/	/	/
O=C1Nc2c(c(=O)[nH]c(=O)n2-c2ccc(F)cc2)C1(NS(=O)(=O)c1ccccc1)C(F)(F)F (stereo not given)	9	17	-9	30	0	-6	/	/	/	/	/
CCOC(=O)/C(C#N)=C\c1ccc(CC)s1	-6	8	10	21	24	-10	/	/	/	/	/
CC1(C(=O)NS(=O)(=O)c2cccc(F)c2)CCN1C(=O)CCc1ccccc1 (stereo not given)	-19	23	/	/	/	/	/	/	/	/	/
CN(C)c1ccc(C(=O)Nc2nc3c(s2)CCCC3)cc1	55*	-397	98*	39	95*	94*	14	69*	82*	58*	38
CCN(CC(=O)NCc1ccc(F)cc1)C(=O)C(C)Oc1cccc(Cl)c1 (stereo not given)	0	8	1	/	-13	3	/	/	/	/	/
CCOC(=O)c1ccc(NCc2nc3ccccc3[nH]2)cc1	39	-46	58*	-8	93*	85*	67*	61*	83*	68*	71*
O=C(Cn1cc(SCc2ccc(F)cc2)c2ccccc21)N1CCOCC1	-5	18	22	2	58*	16	50*	48	79*	27	36
Cc1nnc(SCCC(=O)Nc2nc(-c3ccccc3)ns2)s1	41	-4	-5	1	58*	17	54*	50*	78*	26	30
COc1cccc(/C=N/Nc2ccc([N+](=O)[O-])cc2)c1O	-13	-69	78*	/	70*	61*	20	67*	98*	50*	5
O=C(CNc1cccc2ccccc12)N/N=C/c1ccccn1	-20	-39	29	0	83*	71*	14	15	6	-2	0
Clc1cc2nc(-c3cccnc3Cl)[nH]c2cc1Cl	-11	-207	73*	/	77*	38	3	8	90*	59*	1
Oc1ccccc1C=NN=C1c2ccccc2-c2ccccc21	-4	22	/	/	/	/	/	/	/	/	/
SMILES	TRAIL sens C8	SENP8 block-1	SENP7 inh	PPC-1+TRAIL kill	SENP6 block	SENP8 block-2	SENP8 confirm	SENP6 confirm	SENP7 conf	Casp3 select	Luc interf
Cc1ccc(C(=O)Nc2cccc(-c3ccc(N4CCOCC4)nn3)c2)cc1[N+](=O)[O-]	48	-6	63*	/	67*	50*	-6	-4	-4	7	6
CN(C)CCNC(=O)c1ccc(Sc2ccc(Br)cc2)c([N+](=O)[O-])c1	5	29	-10	16	-33	-14	/	/	/	/	/
COc1ccc(-n2cc(C(=O)c3ccccc3O)cn2)cc1	50*	-167	100*	16	95*	94*	96*	98*	102*	96*	95*
COc1ccc(NC(C)C(=O)N/N=C/c2ccccc2OCc2cccc(Br)c2)cc1 (stereo not given)	8	20	93*	16	5	2	-13	-6	-9	7	-2
Cc1cc2cc(OCc3ccccc3)ccc2n1C	-1	13	19	/	50*	-32	-4	-7	-6	0	0
COc1ccc(C=CC(=O)c2ccc([N+](=O)[O-])cc2)cc1	1	5	/	/	/	/	/	/	/	/	/
O=C(COC(=O)c1ccc(O)cc1)Nc1ccccc1[N+](=O)[O-]	-12	22	8	44	57*	37	46	39	70*	52*	42
COc1ccc2[nH]c3c(c2c1)CCN1C(=O)C(CC(=O)NCC24CC5CC(CC(C5)C2)C4)C[C@H](C(=O)N(C(C)C)C(C)C)[C@@]31C (stereo not given in full)	6	1	1	/	/	/	/	/	/	/	/
CCN1CCN(Cc2ccc(NC(=O)c3ccc(C)c(NC(=O)c4ccc5n[nH]nc5c4)c3)cc2C(F)(F)F)CC1	-10	-2	2	-2	-21	-17	/	/	/	/	/
COc1cc(/C=C/c2nc3ccccc3c(=O)[nH]2)cc(OC)c1OC	10	-296	-3	/	-13	15	/	/	/	/	/
COC(=O)c1ccnc(SCC(=O)c2ccccc2)c1	8	2	70*	38	74*	53*	60*	55*	82*	74*	64*
N/C(=N\OC(=O)c1ccc(Cl)cc1)c1nonc1N	-4	0	100*	26	97*	94*	98*	100*	103*	98*	95*
COc1ccccc1-c1cc(C(=O)N2CCCC2)no1	8	1	15	/	26	1	/	/	/	/	/
Cc1cccc(/C=N\NC(=O)c2ccc(Cl)cc2)c1O	55*	2	73*	34	37	12	7	19	29	60*	5

Screens from PubChem BioAssay.
